Structures can show the parent of a compound that is named as a salt.
Key:
Assay in all cases: Euclidean distance of Cell Painting phenotypic profile (signed KS, 77 features) to DMSO centroid (dimensionless distance); 5 or 10 uM (library dependent); higher = stronger phenotypic change vs DMSO (phenoactivity)
Conditions in all cases: 48 h
786-O = test system: 786-O
Method in brief: (§1)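 Five cancer lines, together with a healthy fibroblast line, received library compounds for 48 h at a library-dependent 10 or 5 uM and 0.1% DMSO final. Harmony then derived 77 features from confocal 20X images (9 fields/well) of the stained cells, scoring each as a signed Kolmogorov-Smirnov statistic against same-plate vehicle wells. After plate-position correction, correlation weighting and replicate averaging at the top dose, phenoactivity was taken as each profile's Euclidean distance to the median vehicle profile.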

A549 = test system: A549
Method in brief: as §1

DU145 = test system: DU145
Method in brief: as §1

FB = test system: FB
Method in brief: as §1

HEPG2 = test system: HEPG2
Method in brief: as §1

OVCAR4 = test system: OVCAR4
Method in brief: as §1

Row | Compound | Euclidean distance (786-O) | Euclidean distance (A549) | Euclidean distance (DU145) | Euclidean distance (FB) | Euclidean distance (HEPG2) | Euclidean distance (OVCAR4)
1 | Oc1ccc(OCc2ccccc2)cc1 [Monobenzone] | 2.36 | 2.32 | 2.56 | 1.45 | 0.99 | 2.11
2 | COc1cc2nc(N3CCN(C(=O)c4ccco4)CC3)nc(N)c2cc1OC [Prazosin HCl] | 0.833 | 0.676 | 0.97 | 0.552 | 0.382 | 0.59
3 | CCN(CCCCOC(=O)c1ccc(OC)c(OC)c1)C(C)Cc1ccc(OC)cc1 (stereo not drawn) [Mebeverine Hydrochloride] | 0.875 | 1.21 | 1.06 | 1.29 | 0.855 | 1.91
4 | CN1CCN(c2ccc3nc(-c4c(N)c5c(F)cccc5[nH]c4=O)[nH]c3c2)CC1 [Dovitinib (TKI-258) Dilactic Acid] | 2.81 | 3.4 | 2.01 | 4.28 | 0.932 | 1.96
5 | COc1c(C)c2c(c(O)c1C/C=C(\C)CCC(=O)O)C(=O)OC2 [Mycophenolic acid] | 2.65 | 3.38 | 1.88 | 3.04 | 2.74 | 3.28
6 | O=c1c(-c2ccc(O)cc2)coc2cc(O)cc(O)c12 [Genistein] | 1.75 | 1.52 | 1.14 | 1.28 | 0.498 | 1.13
7 | CN(NC(=O)CC(=O)NN(C)C(=S)c1ccccc1)C(=S)c1ccccc1 [Elesclomol (STA-4783)] | 5.12 | 5.4 | 4.86 | 6.42 | 1.29 | 6.01
8 | CCn1cc(C(=O)O)c(=O)c2cnc(N3CCCC3)nc21 [Piromidic Acid] | 1.37 | 0.767 | 0.647 | 0.879 | 0.512 | 1.02
9 | C[n+]1ccccc1/C=N/O [Pralidoxime chloride] | 1.41 | 0.85 | 1.53 | 1.2 | 0.755 | 1.08
10 | O=C(O)c1ccc(C=C2SC(=S)N(c3cccc(C(F)(F)F)c3)C2=O)cc1 | 0.542 | 0.983 | 0.711 | 0.939 | 0.977 | 1.56
11 | NC[C@H]1O[C@H](O[C@H]2[C@H](O)[C@@H](O[C@H]3O[C@H](CO)[C@@H](O)[C@H](N)[C@H]3O)[C@H](N)C[C@@H]2N)[C@H](O)[C@@H](O)[C@@H]1O [Kanamycin sulfate] | 1.57 | 0.801 | 1.16 | 0.974 | 2.18 | 1.35
12 | CCCCc1nc2cc(/C=C/C(=O)NO)ccc2n1CCN(CC)CC [Pracinostat (SB939)] | 2.82 | 4.04 | 3.89 | 4.08 | 3.78 | 3.46
13 | N[C@@H](CC(=O)N1CCn2c(nnc2C(F)(F)F)C1)Cc1cc(F)c(F)cc1F [Sitagliptin phosphate monohydrate] | 0.554 | 0.819 | 1.11 | 0.644 | 0.395 | 0.956
14 | C=C1C(=O)[C@]23[C@H](O)[C@H]1CC[C@H]2[C@@]12CO[C@]3(O)[C@@H](O)[C@@H]1C(C)(C)CC[C@@H]2O [Oridonin] | 1.57 | 1.32 | 1.1 | 1.01 | 1.03 | 1.33
15 | CCCCOc1cc(C(=O)OCCN(CC)CC)ccc1N [Oxybuprocaine HCl] | 1.13 | 0.889 | 1.18 | 0.902 | 0.935 | 1.1
16 | CC(C)=CCC/C(C)=C/CC/C(C)=C/CCC(=O)OC/C=C(\C)CCC=C(C)C [Gefarnate] | 0.868 | 0.898 | 0.637 | 1.09 | 0.64 | 0.606
17 | CC(C)NCC(O)COc1cccc2ccccc12 (stereo not drawn) [Propranolol HCl] | 1.23 | 0.818 | 0.949 | 0.645 | 0.798 | 1.01
18 | CC(C)c1ccc2oc3nc(N)c(C(=O)O)cc3c(=O)c2c1 [Amlexanox] | 0.725 | 0.9 | 0.886 | 0.891 | 0.909 | 0.738
19 | CN/C(=N\CCSCc1nc[nH]c1C)NC#N [Cimetidine] | 0.94 | 0.861 | 0.762 | 0.864 | 0.95 | 1.25

Row | Compound | Euclidean distance (786-O) | Euclidean distance (A549) | Euclidean distance (DU145) | Euclidean distance (FB) | Euclidean distance (HEPG2) | Euclidean distance (OVCAR4)
20 | CN(C)CC/C=C1/c2ccccc2Sc2ccc(Cl)cc21 [Chlorprothixene] | 1.17 | 0.711 | 1.22 | 1.27 | 1.86 | 1.33
21 | O=C(O)c1cccc(-c2noc(-c3ccccc3F)n2)c1 [Ataluren (PTC124)] | 1.05 | 0.791 | 1.17 | 1.13 | 0.816 | 1.51
22 | COc1cc2c(cc1OC)[C@H]1C[C@@H](OC(=O)[C@@H](N)C(C)C)[C@H](CC(C)C)CN1CC2 [Valbenazine tosylate] | 0.826 | 0.503 | 1.01 | 0.778 | 0.752 | 1.05
23 | COc1ccc(C[C@H](N)C(=O)N[C@H]2[C@@H](O)[C@H](n3cnc4c(N(C)C)ncnc43)O[C@@H]2CO)cc1 [Puromycin 2HCl] | 6.42 | 3.8 | 4.87 | 6.23 | 4.76 | 6
24 | O=C(NCc1c(F)cc(F)cc1F)c1cn2c(c(O)c1=O)C(=O)N1[C@H]3CC[C@H](C3)O[C@@H]1C2 [Bictegravir] | 1.77 | 3.73 | 2.63 | 2.16 | 1.04 | 2.99
25 | COc1cc(/C=C/C(=O)O)ccc1O [Ferulic Acid] | 0.857 | 0.966 | 0.806 | 0.925 | 0.541 | 1.73
26 | CCN1CCN(c2cc3c(cc2F)c(=O)c(C(=O)O)cn3C2CC2)CC1 [Enrofloxacin] | 0.875 | 1.1 | 0.711 | 0.933 | 0.992 | 1.67
27 | CCCC(=O)O[C@]1(C(=O)COC(C)=O)CC[C@H]2[C@@H]3C[C@H](F)C4=CC(=O)C=C[C@]4(C)[C@@]3(F)[C@@H](O)C[C@@]21C [Difluprednate] | 1.73 | 2.5 | 2.59 | 1.74 | 0.695 | 1.82
28 | COc1cc2nc(N3CCN(C(=O)C4CCCO4)CC3)nc(N)c2cc1OC (stereo not drawn) [Terazosin HCl Dihydrate] | 1.02 | 0.591 | 1.34 | 1.07 | 1.69 | 1.43
29 | CC(=O)Nc1ccccc1 [Acetanilide] | 0.827 | 0.504 | 0.799 | 0.893 | 0.768 | 1.34
30 | CN1CCN(c2cccc(Nc3nc4c(-c5ccc(S(C)(=O)=O)cc5)cccn4n3)c2)CC1 | 1.38 | 1.14 | 1.07 | 1.26 | 0.565 | 1.25
31 | CCNC(=O)c1noc(-c2cc(C(C)C)c(O)cc2O)c1-c1ccc(CN2CCOCC2)cc1 | 2.96 | 2.83 | 3.5 | 2.77 | 3.91 | 2.67
32 | CC(=O)OCC(=O)NCCCOc1cccc(CN2CCCCC2)c1 [Roxatidine Acetate HCl] | 1.32 | 0.853 | 0.769 | 0.72 | 0.711 | 0.763
33 | CC(C)NC[C@@H](O)COc1ccc(CC(N)=O)cc1 [(R)-(+)-Atenolol HCl] | 0.631 | 0.523 | 0.486 | 0.716 | 0.626 | 0.511
34 | NC1(c2ccc(-c3nc4ccn5c(=O)[nH]nc5c4cc3-c3ccccc3)cc2)CCC1 | 3.5 | 2.58 | 2.67 | 3.61 | 2.59 | 2.07
35 | Cc1ccc(CNc2ncnc3ccc(-c4ccc(CO)o4)cc23)o1 | 1.8 | 1.95 | 1.67 | 1.25 | 2.04 | 1.67
36 | O=C(Nc1ccc(Oc2ccc(Cl)cc2)c(Cl)c1)c1cc(I)cc(I)c1O [Rafoxanide] | 1.36 | 1.72 | 1.23 | 1.19 | 1.44 | 1.54
37 | Cc1ccc(N(CC2=NCCN2)c2cccc(O)c2)cc1 [Phentolamine Mesylate] | 1.55 | 0.595 | 0.949 | 1.19 | 1.72 | 1.1
38 | O=C1NC(=O)/C(=C/c2ccc3c(c2)OC(F)(F)O3)S1 | 1.35 | 1.7 | 1.51 | 1.44 | 1.13 | 0.892
